Each structure is given as a SMILES string. Inconclusive results are not listed. Values without a mark were called inactive. Activity calls are given as the source filed them. Calls come from the whole dose curve; as a rule, active = well fitted curve in either direction with a large enough effect; inconclusive = small, poorly fitted or top-dose-only effect; inactive = no such curve, though single readings can be large or run the other way.
Potency is the fitted concentration of half-maximal effect.

The assay has as its target Lysosomal alpha-glucosidase (Homo sapiens) (UniProt P10253). Nature of the assay: Confirmation of Inhibitors and Activators of Human alpha-Glucosidase From Spleen Homogenate.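 For Potency: fluorescence of 4-methylumbelliferone released from a fluorogenic glucopyranoside substrate at pH 5.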 For activity change, both directions: 0% is about no effect. Particulars: alpha-glucosidase enzyme activity; series mostly up to 60.5 µM; activity change, both directions: at the top concentration. Put shortly:
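Fluorogenic assay using human spleen homogenate (1 ug) as enzyme source with 1 mM 4-methylumbelliferyl-alpha-D-glucopyranoside, pH 5.0 citrate buffer, 40 min at 37 C. 4-MU read (Ex 365/Em 440) after NaOH/glycine stop; AC50 from Hill fits.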
With `Clc1ccc(-c2ccnc(Oc3cc(Cl)ccc3Cl)n2)cc1`, the “activity change, both directions” value is -3.27% [at 31.5 µM].
On to `CCCN1CNc2c(c(=O)[nH]c(=S)n2CCc2ccccc2OC)C1`, for which the Potency is 44.7 µM (active).
As for `COc1ccc(S(=O)(=O)N2CCOCC2)cc1`, the “activity change, both directions” value was 1.25%.
With `CCCN1CNc2c(c(=O)[nH]c(=S)n2CCc2ccc(Cl)cc2Cl)C1`, the Potency is 22.4 µM (active).
In the case of `COc1ccc(CCn2c3c(c(=O)[nH]c2=S)CN(CC(C)C)CN3)cc1OC`, the Potency is 14.1 µM (active).
Consider `C[C@@H](NC(=O)c1nc[nH]c1C(=O)N[C@@H](Cc1ccccc1)C(=O)OC(C)(C)C)c1ccccc1`, for which the “activity change, both directions” value was -2.65%.
`Cc1[nH]nc2c1C(c1ccc(OC(=O)c3ccco3)cc1)C(C#N)=C(N)O2` (centres undefined): the “activity change, both directions” value was 1.59%.
As for `c1ccc(-c2nc3nc4ccccc4nc3n2CC2CCCO2)cc1` (centres undefined), the “activity change, both directions” value was 7.03% [at 31.5 µM].
Take `O=C1c2cc(S(=O)(=O)N3CCOCC3)ccc2-c2ccc(S(=O)(=O)N3CCOCC3)cc21`: the “activity change, both directions” value is -16.8%.
With `CCCN1CNc2c(c(=O)[nH]c(=S)n2CCc2cc(Cl)cc(Cl)c2)C1`, the Potency is 7.94 µM (active).
Turning to `COc1ccc(/C=C/c2nnc(NC(=O)CSc3ccc(C)cc3)s2)cc1`, the “activity change, both directions” value was 13%.
The same measure, in the same setting: with `CCc1sc(-c2cc3cc(Cl)ccc3oc2=O)nc1-c1ccccc1` the figure was 19.5%; with `O=C(c1ccc2ccccc2c1)N1CCN(S(=O)(=O)c2ccccc2)CC1`, -1.67%.
Regarding `CCC1OC23CCCCC2C(C#N)(C(=N)O3)C1(C#N)C#N` (centres undefined), the “activity change, both directions” value is 2.02% [at 31.5 µM].
The same measure, in the same setting: with `O=S(=O)(c1ccc(F)cc1)N1CCOCC1` the figure was 9.5%; with `CC(=O)Nc1ccc(S(=O)(=O)N2CCN(c3ccc(C(C)=O)cc3)CC2)cc1`, -0.437%; with `Nc1cc(=O)[nH]c(=S)n1-c1cccc(C(F)(F)F)c1`, -2.3% [at 31.5 µM].
With `O=C(COc1ccc2ccccc2c1)N1CCN(C(=O)c2ccco2)CC1`, the “activity change, both directions” value is 1.13% [at 31.5 µM].
For the molecule `COc1ccc(CCn2c3c(c(=O)[nH]c2=S)CN(C(C)C)CN3)cc1OC`, the Potency was 44.7 µM (active).

The values above are taken from PubChem BioAssay AID2113 (National Center for Advancing Translational Sciences (NCATS), 2009).
